High-throughput results as filed in PubChem.
KKLEB cytotox – cytotoxicity in KKLEB CF airway cells, primary screen, cytotoxicity control for CF NF-kB inhibitor project, cell-based, uHTS, fluorescence assay plates | activity change (cytotoxicity), % at 5 µM | KKLEB CF airway cells viability, ATPlite luminescence, overnight; hits give low values; cells stimulated with P. aeruginosa culture filtrate | 360,000 tested, 0.36% active | AID 602141, 2011;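 active = corrected activity change at or below -50% at 5 µM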
EWS-Fli inh – EWS/Fli-driven NR0B1 reporter inhibitors, primary screen, A673 cells, NR0B1 luciferase, luminescence, MLPCN library. 350,000 tested, 0.67% active. viability-normalised. inhibition, % at 12.6 µM. AID 651661, 2012;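 active = mean inhibition of at least 50% after viability correction, with every replicate also passing that limit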;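 note: firefly luciferase signal divided by Alamar Blue viability fluorescence both relative to DMSO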
CF NFkB inh – inhibitors of PAF-induced NF-kB signaling, primary screen, cell-based, GFP fluorescence, uHTS | KKLEB NF-kB-GFP reporter, GFP fluorescence overnight | inhibition, % at 5 µM | 360,000 tested, 0.86% active;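 active = at least 50% inhibition at 5 µM, scaled per plate between neutral and stimulator controls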;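 note: PAF is a Pseudomonas aeruginosa culture filtrate used as stimulus; plate controls were PAF-stimulated DMSO wells for no effect and unstimulated DMSO wells for full effect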
PAX8 inh HTS – inhibitors of PAX8-driven TPO luciferase reporter, primary screen, RMG-I cells, single concentration. SteadyGlo, 24 h. inhibition, % at 12.6 µM. 360,000 tested, 1.2% active. AID 652154, 2013;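 active = mean replicate inhibition at least 60% with every replicate also reaching 60%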;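 note: luciferase light reporting Pax8 driven TPO promoter activity; plate controls were median of neutral control wells for no effect and mitoxantrone controls for full effect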
HIF-2a block – HIF-2a reporter inhibitors, primary screen, luminescence, 786-0 RCC cells; 786-0 RCC cells HIF-2a reporter, luciferase luminescence, overnight; inhibition, % at 18.8 µM; 360,000 tested, 0.72% active;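 active = inhibition of the luminescence signal of 40% or more relative to plate controls, in a single-dose primary screen at 18.75 µM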
The depositor's hits bear a star; . = not tested or not shown. This is a sample that favours compounds with a hit; in the whole collection about 2.1% have one here.

SMILES | KKLEB cytotox | EWS-Fli inh | CF NFkB inh | PAX8 inh HTS | HIF-2a block
CC(C)C[C@H]1CNC(=S)N1CC1CCCN1C[C@H](Cc1ccc(O)cc1)N1C[C@H](Cc2ccccc2)N(CC2CCCCCC2)C1=S (stereo not given in full) | 2 | 6 | 10 | 26 | -6
Cc1nn(C)c(C)c1/C=N/NC(=O)CCn1cc([N+](=O)[O-])cn1 | 5 | 72* | 8 | -5 | 16
CC(C)c1ccc(/C=C/C(=O)NC(=S)Nc2ccc(CN3CCOCC3)cc2)cc1 | -15 | -1 | 12 | 5 | -38
Cc1cc(C(=O)Nc2ccc(Cl)cc2)c(C)n1-c1ccccc1 | -68* | 58* | -15 | 26 | 73*
CC(=O)Nc1nc2ccccc2n1CCOc1ccccc1 | -12 | . | 0 | . | 23
CCNC(=O)C[C@@H]1CC[C@H]2[C@@H](COc3ccc(NC(=O)Nc4c(C)noc4C)cc3C(=O)N2C)O1 | . | -1 | . | -7 | .
COc1cccc(-n2nnnc2S(C)(=O)=O)c1 | -32 | . | 94* | . | 87*
COC(=O)C1=C(C)N(Cc2ccc(C(F)(F)F)cc2)C(=NCC2CC2)NC1c1cccc(Cl)c1 (stereo not given) | . | 29 | . | 68* | .
Nc1ccn([C@H]2C[C@H](O)[C@@H](CO)O2)c(=O)n1 | 0 | -4 | 2 | 17 | -24
C[C@@H]1CN([C@@H](C)CO)C(=O)c2cccc(NC(=O)NC3CCCCC3)c2O[C@@H]1CN(C)S(=O)(=O)c1ccc(Cl)cc1 | . | 5 | . | 4 | .
Cc1cccc(NC(=O)c2cnc3ccccn3c2=O)c1 | -6 | 58* | -39 | -224 | -50
COc1cc2c(cc1NC(=O)COc1ccccc1OC)oc1ccccc12 | -27 | . | 18 | . | -27
Cc1onc(-c2ccccc2Cl)c1C(=O)N1CCN(c2cccc(Cl)c2)CC1 | -18 | 54* | 24 | 8 | 22
CCCCCc1cc(=O)oc2c(C(CCN(CC)CC)c3cc(OC)c(OC)c(OC)c3)c(OC)cc(OC)c12 (stereo not given) | -11 | 51* | 12 | 15 | -7
CC(=O)N1CCN(CC(=O)Nc2ccccc2Sc2ccc(Cl)cc2)CC1 | -6 | 8 | 10 | -1 | 35
O=C(COc1ccc(S(=O)(=O)N2CCCC2)cc1)N1CCN(c2ccccc2F)CC1 | -1 | 7 | 10 | 0 | 8
Cc1cc(C)c(S(=O)(=O)ON2C(=O)c3ccccc3C2=O)cc1C | 2 | . | -2 | . | 39
Cc1ccc(S(=O)(=O)N(C)C[C@@H]2OCCCC[C@H](C)Oc3ccc(NC(=O)Nc4ccc(C(F)(F)F)cc4)cc3C(=O)N([C@H](C)CO)C[C@H]2C)cc1 | . | 10 | . | 61* | .
Cc1ccc(-n2c(C)cc(C(=O)COC(=O)c3ccc[nH]c3=O)c2C)cc1C | 0 | -6 | 3 | -95 | 7
CCOC(=O)c1c(-c2ccc(C)cc2)csc1NC(=O)c1cccc(N2C(=O)CCC2=O)c1 | -12 | 6 | 21 | 37 | 15
CC(=O)Nc1ccc(C(=O)OCC(=O)N(c2ccccc2)C2CCS(=O)(=O)C2)cc1 (stereo not given) | 6 | 5 | 1 | 1 | 12
C[C@H](CO)N1C[C@H](C)[C@H](CN(C)Cc2ccncc2)Oc2cc(-c3ccccc3)ccc2S1(=O)=O | . | 5 | . | . | .
C=CCN=C1NN=C(c2ccc3c(c2)OCCO3)CS1 | -10 | 58* | 6 | -31 | -17
C[C@@H]1CN([C@@H](C)CO)C(=O)c2cc(NC(=O)C3CCCCC3)ccc2O[C@@H](C)CCCCO[C@@H]1CN(C)C(=O)Nc1ccc(F)cc1 | . | -4 | . | -4 | .
COC(=O)C1=C(C)N(Cc2ccccc2)C(=NCc2cccc(Cl)c2)N[C@H]1c1cccc(F)c1 | -53* | . | 60* | . | 2
SMILES | KKLEB cytotox | EWS-Fli inh | CF NFkB inh | PAX8 inh HTS | HIF-2a block
Cc1ccc(NC2=C(NCCO)C(=O)c3ccccc3C2=O)cc1 | -3 | . | -1 | 14 | -111
O=C(CCS(=O)(=O)c1ccc(F)cc1)Nc1nc(-c2ccccn2)cs1 | 3 | 18 | 10 | 84* | 6
CC(=O)N1CCc2c(sc(NC(=O)c3ccc([N+](=O)[O-])o3)c2C#N)C1 | -64* | 5 | 98* | 96* | -11
C[C@H](CO)N1C[C@H](C)[C@@H](CN(C)C(=O)Nc2cccc3ccccc23)OCCCC[C@H](C)Oc2ccc(NS(=O)(=O)c3ccc(Cl)cc3)cc2C1=O | . | 11 | . | 42 | .
Cc1ccc2c(c1)C(=O)N1[C@H]3c4cc(C)ccc4OC[C@@H]3[C@H](c3ccccc3)[C@]1(C)C(=O)N2 | -6 | 49 | 26 | 26 | 16
COc1ccc(C(=O)N2[C@@H](C(C)C)COc3cc(Br)ccc3S2(=O)=O)cc1 | 14 | -1 | 39 | 65* | -18
CCOC(=O)c1c(NC(=O)C(NCCN(C)C)c2ccccc2)sc2c1CCCC2 (stereo not given) | -13 | 59* | 38 | 38 | 5
CC(=O)N(C)C[C@H]1Oc2ncc(C#CC3(O)CCCC3)cc2C(=O)N([C@H](C)CO)C[C@@H]1C | . | -24 | . | . | .
C[n+]1c2n(c3ccccc31)N=C(c1cc(C(C)(C)C)c(O)c(C(C)(C)C)c1)CS2 | -26 | 47 | 36 | 92* | 2
CN(C)CCCNC(=O)C[C@H]1CC[C@H]2[C@H](COc3ccc(NC(=O)C4CCC4)cc3C(=O)N2C)O1 | . | -9 | . | -4 | .
C[C@H](O)C#Cc1ccc([C@H]2[C@H](CO)N3CCCCN(C(=O)c4ccc5c(c4)OCO5)C[C@@H]23)cc1 | . | -4 | . | 2 | .
COc1ccc2c3c([nH]c2c1)[C@H](CO)N(Cc1cccc(Cl)c1)CC31CN(C(C)=O)C1 | . | 11 | . | -17 | .
COc1ccc(NC(=O)N(C)C[C@@H]2OCCCC[C@H](C)Oc3ccc(NS(=O)(=O)c4ccc(OC)cc4)cc3C(=O)N([C@H](C)CO)C[C@@H]2C)cc1 | . | 1 | . | 3 | .
O=Nc1c(-c2c(O)[nH]c3cc(Br)ccc23)[nH]c2ccccc12 | -8 | -46 | 107* | 26 | -17
C[C@H]1CN([C@@H](C)CO)C(=O)c2cccc(NC(=O)NC3CCCCC3)c2O[C@H]1CN(C)S(=O)(=O)c1ccc(Cl)cc1 | . | 24 | . | 72* | .
C=CC[C@H](CC(=O)N(CCO)Cc1ccccc1)C(=O)N[C@H](COC(=O)[C@@H](CC=C)Cc1ccc(F)cc1)Cc1c[nH]c2ccccc12 | 10 | 0 | 14 | 82* | -11
O=C(Nc1ccc(Oc2ccc(Cl)cc2)c(Cl)c1)c1cc(I)cc(I)c1O | 23 | -15 | 66* | 1 | -34
